Assay outcomes from PubChem BioAssay.
Only some compounds are listed: those with a hit (about 4% of all), similar ones and a draw of the others.
CF NFkB block: cystic fibrosis NF-kB activation inhibition; KKLEB NF-kB-GFP reporter, PAF-induced, GFP fluorescence overnight; inhibition, % at 5 µM; 360,000 tested, 0.86% active; AID 588850;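 active = at least 50% inhibition at 5 µM, scaled per plate between neutral and stimulator controls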;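 also: PAF is a Pseudomonas aeruginosa culture filtrate used as stimulus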
TWEAK Fn14 block: blocks TWEAK-Fn14 interaction in a reporter cell assay; 360,000 tested, 2% active; inhibition, % at 10 µM; TWEAK-stimulated Fn14 reporter cells, luciferase luminescence, 8 h; AID 1159606; in the data active = inhibition above about 50%
KKLEB cytotox: reduces viability of KKLEB cystic fibrosis airway cells; KKLEB CF airway cells viability, ATPlite luminescence, overnight; active compounds read low; cells stimulated with P. aeruginosa culture filtrate; activity change (cytotoxicity), % at 5 µM; 360,000 tested, 0.36% active; AID 602141;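 active = corrected activity change at or below -50% at 5 µM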
HIF-2a block: HIF-2a inhibition | 786-0 RCC cells HIF-2a reporter, luciferase luminescence, overnight | inhibition, % at 18.8 µM | 360,000 tested, 0.72% active;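 active = inhibition of the luminescence signal of 40% or more relative to plate controls, in a single-dose primary screen at 18.75 µM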
TROY NFkB inh: blocks TROY-dependent signaling in reporter cells | 360,000 tested, 0.98% active | inhibition, % at 10 µM | AID 1347056 | Q293 LMP1-TROYcd NF-kB luciferase reporter, 4 h;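 active = compounds whose plate-normalised and pattern-corrected inhibition of the luciferase reporter signal at the single screening dose is 50% or more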
Peg3 promoter: Peg3 promoter activity inhibition; HeLa PEG-Prom luciferase reporter, luminescence, overnight; AID 588405; inhibition, % at 20 µM; 360,000 tested, 1.7% active;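 active = inhibition of at least 50% at 20 µM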
CF NFkB inh conf: CF NF-kB inhibition confirmation, single concentration; shares compounds with CF NFkB block; KKLEB CF airway cells, PAF-induced NF-kB-GFP fluorescence, overnight; inhibition, % at 5 µM; 1,300 tested, 64% active; AID 602472; in the data active = inhibition above about 40%;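 also: stimulus PAF is a Pseudomonas aeruginosa filtrate and not platelet activating factor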
Hits are given with their value; . = inactive; / = no result given.

SMILES	CF NFkB block	TWEAK Fn14 block	KKLEB cytotox	HIF-2a block	TROY NFkB inh	Peg3 promoter	CF NFkB inh conf
C[C@@H]1CN([C@@H](C)CO)C(=O)c2cc(C#CC3CCCCC3)cnc2O[C@@H]1CN(C)S(=O)(=O)c1ccc(F)cc1	.	.	.	.	.	.	/
Cc1cc(C(=O)CSc2nnc(-c3ccccc3)o2)c(C)n1CC1COc2ccccc2O1 (centres undefined)	.	.	.	.	.	.	/
NC1(C(=O)O)CSSC1	62	.	.	.	.	82	57
O=C(CSc1nnc(-c2ccccc2)c2ccccc12)NCCN1C(=O)CSC1=O	.	.	.	.	.	.	/
Cc1cc(Cl)c2oc(C(=O)N3CCCCC3CCN3CCCC3=O)c(C)c2c1 (centres undefined)	.	.	.	.	.	.	/
C[C@@]12CCC=C[C@H]1[C@H](c1ccc3ccccc3c1Br)N(Cc1ccccc1)C2=O	57	.	.	.	.	.	40
Cc1nc2ccc3nc(NC(=O)c4ccc5c(c4)OCCO5)sc3c2s1	.	.	.	.	.	.	/
CCc1ccc2c(c1)C(NC(C)=O)C(=O)N2CCN1CCOCC1 (centres undefined)	.	.	.	.	.	.	/
CC(C)C[C@@H](CN1CCC[C@@H]1CN1C(=S)NC[C@@H]1Cc1ccc(O)cc1)N1C[C@H](Cc2ccc(O)cc2)N(CC2CCCCC2)C1=S	67	.	.	.	.	98	46
O=Nc1c(O)n(Cc2c(Cl)cccc2Cl)c2ccccc12	56	.	.	.	.	.	67
CCOc1ccc2nc(SCC(=O)c3ccccc3)sc2c1	.	.	.	.	.	.	/
CNc1ccc2ncc(-c3cccc(C(=O)N(C)C)c3)n2n1	86	87	.	.	53	.	98
CCN1CCN(Cc2ccc(NC(=O)Nc3ccc(OC)cc3)cc2)CC1	.	.	.	.	.	.	/
COc1ccc2[nH]c3c(c2c1)CCNC3=O	52	61	.	.	.	.	83
CCOC(=O)C1=C(COC(=O)Cc2ccccc2)NC(=O)NC1C (centres undefined)	.	.	.	.	.	.	/
O=C1[C@H](Cc2ccccc2)NCCCC[C@H](c2ccc(Cl)cc2)N1Cc1ccccc1	59	.	.	.	.	.	.
COc1ccc(-c2ccc(CN3C(CC(C)C)C(=O)N(Cc4cn(Cc5ccco5)nn4)CCS3(=O)=O)cc2)cc1 (centres undefined)	57	.	.	.	.	.	.
CC(=O)Nc1cccc(NC(=O)CS(=O)(=O)c2cn(CC(=O)N(C(C)C)C(C)C)c3ccccc23)c1	.	.	.	.	.	.	/
Cn1c(N2CCN(C(c3ccccc3)c3ccccc3)CC2)nc2c1c(=O)[nH]c(=O)n2C	69	.	.	.	.	.	84
CCOc1cc2c(cc1O)C(=NOC)CC1C2CCC2(C)C(O)CCC12 (centres undefined)	52	.	.	.	.	.	76
O=C(Nc1ccc2c(c1)OCCO2)C1CC1c1ccccc1 (centres undefined)	.	.	.	.	.	.	/
FC(F)Sc1ccc(NC(=S)NCC2CCCCC2)cc1	50	.	.	.	.	.	61
Cc1ccc(NC(N)=S)cc1C	.	.	.	.	.	.	/
C/C=C/COC(=O)c1[nH]c2c(c1C)C(=O)CC(c1ccco1)C2 (centres undefined)	62	.	.	.	.	.	85
CC(C)(C)c1nc(NC(=O)Nc2ccccc2)sc1Br	69	61	.	.	.	.	65
SMILES	CF NFkB block	TWEAK Fn14 block	KKLEB cytotox	HIF-2a block	TROY NFkB inh	Peg3 promoter	CF NFkB inh conf
Cc1ccc(-c2c(CC(=O)O)c(C)nc3sc4c(c23)CCCC4)cc1	.	.	.	.	.	.	/
CCOc1ccc(S(=O)(=O)NCCC(=O)NCC(c2ccc(OC)cc2)N2CCCCC2)cc1 (centres undefined)	.	.	.	.	.	.	/
NC(=O)CC(NC(=O)Cc1ccc(Br)cc1)c1ccc(N2CCC(Br)CC2)c([N+](=O)[O-])c1 (centres undefined)	.	.	.	.	.	.	/
CC1(C)O[C@@H]2C[C@H]3[C@@H]4CCC5=CC(=O)C=C[C@]5(C)[C@@]4(F)[C@@H](O)C[C@]3(C)[C@]2(C(=O)CO)O1	67	.	.	.	.	.	.
COC(=O)c1[nH]c2c(c1C)C(=O)CC(c1ccccc1)C2 (centres undefined)	.	.	.	.	.	.	/
COc1ccc(NC(=O)Cn2ncn3nc(-c4ccc(OC)cc4)cc3c2=O)cc1	54	.	.	.	.	.	55
Cc1cccc(NC(=O)CSc2nccn2Cc2ccco2)c1C	.	.	.	.	.	.	/
COc1ccc(C(=O)N/C(=C/c2cccs2)c2nc3ccccc3[nH]2)cc1OC	.	.	.	.	.	.	/
CCc1nc(Cl)c(C#N)c2c1CSC(C)(C)C2	58	.	.	.	.	.	42
COc1ccc(S(=O)(=O)N2CCOCC2)cc1NC(=O)Cc1coc2cc(C)c(C)cc12	.	.	.	.	.	.	/
CC1(C)O[C@@H]2C[C@H]3[C@@H]4C[C@H](F)C5=CC(=O)C=C[C@]5(C)[C@@]4(F)[C@@H](O)C[C@]3(C)[C@]2(C(=O)CO)O1	73	.	.	.	.	.	.
CC(=O)Nc1ccc(S(=O)(=O)NCC2CCC(C(=O)N3CC(C)CC(C)C3)CC2)cc1 (centres undefined)	.	.	.	.	.	.	/
CCC1(c2ccc(Cl)cc2)NC(=O)N(CC(=O)NC2CCCC(C)C2C)C1=O (centres undefined)	.	.	.	.	.	.	/
COC(=O)N1C(=O)[C@@](Cc2ccccc2)(c2ccccc2)N1C(=O)OC	57	.	.	.	.	.	55
CCc1nnc(SCC(=O)NC2CCCC2)nc1CC	.	.	.	.	.	.	/
O=C1OC(c2ccccc2)(c2cc(Br)ccc2O)c2ccccc21 (centres undefined)	75	56	.	.	74	104	49
O=C(/C=C/c1cccs1)Nc1cccc(NC(=O)/C=C/c2cccs2)n1	58	73	.	.	.	.	64
CC(C)C1C(=O)N(Cc2cn(Cc3ccco3)nn2)CCS(=O)(=O)N1Cc1ccc(-c2ccc(F)cc2)cc1 (centres undefined)	56	.	.	.	.	.	.
Cc1nc(Nc2ccc(Cl)cc2)c2nnn(Cc3ccccc3)c2n1	.	.	.	.	.	.	/
CCC(c1nnnn1-c1ccc2c(c1)OCCO2)N1CCN(c2ccc(C(F)(F)F)cc2[N+](=O)[O-])CC1 (centres undefined)	/	.	/	.	.	/	/
Cc1cccc(-n2c(SCc3ccc([N+](=O)[O-])cc3)nnc2-c2c[nH]c3ccccc23)c1	51	.	.	.	.	.	.
